# Measurements from PubChem BioAssay AID1030 (National Center for Advancing Translational Sciences (NCATS), 2008).
# Several values for one entry are separate records, joined by “and”; a condition that tells them apart may be missing. Equal values may be shown once. The campaign covered roughly 220,000 compounds. About 16,000 (7.3%) were called active. Not shown: some 25% with an inconclusive outcome. The call rests on the fitted dose curve; in most records, active means well fitted inhibition curve with a large enough effect (not every such curve was filed as active); inconclusive means small, poorly fitted or top-dose-only effect, or another doubt; inactive means no such curve, though single readings can be large or run the other way. Many of the other results were omitted from the sample, so actives are more common in it than they were.
# Molecular target: Aldehyde dehydrogenase 1A1 (Homo sapiens) (UniProt P00352)
# Experiment: qHTS Assay for Inhibitors of Aldehyde Dehydrogenase 1 (ALDH1A1);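 on activity, negative = inhibition: plate controls were no enzyme wells and a reference inhibitor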
# Conditions: Purified ALDH1A1, NADH fluorescence, propionaldehyde substrate; series mostly up to 75.3 µM; activity, negative = inhibition: at the top concentration
# Potency means the concentration at half of the fitted maximal effect.
# Chain of Aldehyde dehydrogenase 1A1 (Homo sapiens) (P00352 whole entry, looked up): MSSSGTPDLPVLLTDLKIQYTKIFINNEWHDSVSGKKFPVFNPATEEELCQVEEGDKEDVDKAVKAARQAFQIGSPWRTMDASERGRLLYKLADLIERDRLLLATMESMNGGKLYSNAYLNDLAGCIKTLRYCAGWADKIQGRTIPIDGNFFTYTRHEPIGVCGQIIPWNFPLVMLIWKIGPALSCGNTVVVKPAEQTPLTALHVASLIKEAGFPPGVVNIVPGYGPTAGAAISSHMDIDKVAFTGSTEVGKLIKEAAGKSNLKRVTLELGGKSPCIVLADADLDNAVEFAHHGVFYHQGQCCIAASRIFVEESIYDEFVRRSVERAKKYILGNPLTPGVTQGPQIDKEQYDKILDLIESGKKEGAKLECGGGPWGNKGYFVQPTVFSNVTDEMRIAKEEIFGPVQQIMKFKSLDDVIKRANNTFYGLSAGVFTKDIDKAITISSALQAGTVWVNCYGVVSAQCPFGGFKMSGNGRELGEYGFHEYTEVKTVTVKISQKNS
Compound,"activity, negative = inhibition",Potency
C[C@@H]1C[C@@H]2O[C@H]2/C=C\C=C\C(=O)Cc2c(Cl)c(O)cc(O)c2C(=O)O1,-5.35% (inactive),
CNC(=O)N(C)c1nnc(C(C)(C)C)s1,,inactive
OC(CNC1CCCCC1)c1ccccc1 (stereo not drawn),13.7% (inactive),
CCCCCCCCc1[se]c2ccccc2c1Br,-6.52% (inactive),
Cc1ccc(-n2c(-c3ccc([N+](=O)[O-])cc3)nc3ccccc3c2=O)cc1,,7.51 µM (active)
COc1ccc2c3c1OC1CC(O)C=C[C@@]31CCN(C)C2 (stereo partly drawn),-2.76% (inactive),
CC(C)(O)/C=C\C(=O)[C@](C)(O)[C@H]1[C@H](O)C[C@]2(C)[C@@H]3CC=C4[C@@H](C=C(O)C(=O)C4(C)C)[C@]3(C)C(=O)C[C@@]12C,8.67% [at 13.5 µM] (inactive),
CC(C(=O)Nc1ccc(Cl)cc1Cl)N1CC=C(c2ccccc2)CC1 (stereo not drawn),-8.8% (inactive),
CN(C)/C=C(\C=[N+](C)C)c1[nH]ncc1[N+](=O)[O-],-1.75% (inactive),
CN1C2C=C(N(C(=O)c3ccc(Cl)cc3)c3ccccc3)CC1CC2 (stereo not drawn),6.47% (inactive),
COc1ccccc1-c1[se]c2ccccc2c1I,7.96% (inactive),
O=C(O)C1C2CCC(O2)C1C(=O)O (stereo not drawn),8.57% (inactive),
O=C1NC(=O)N(c2ccccc2)C(=O)/C1=C/c1ccc([N+](=O)[O-])s1,,22.4 µM (active)
CC(C)(Cc1c[nH]c2ccc(Cl)cc12)NCCOc1ccccc1OCC1CC1,,inactive
CC(C)(C)CC(=O)Nc1nnc(SCC(=O)NCc2cccs2)s1,,17.8 µM (active)
CCOC(=O)C(O)(c1ccc(N=Cc2ccccc2O)c(C)c1)C(F)(F)F (stereo not drawn),-8.17% (inactive),
CN(C)C(=O)NC(O)C(Cl)(Cl)Cl (stereo not drawn),10.9% (inactive),
Cc1cccc2c(CCN)c[nH]c12,1.85% (inactive),
COC(=O)c1ccc2[se]c(CC3CCCCC3)c(I)c2c1,4.76% (inactive),
CSC1=NP(=S)(SC)N(C)c2nc3n(c21)CCC3 (stereo not drawn),-5.63% (inactive),
Cc1ccc(-n2c(C)cc(/C=C3\C(=O)NC(=O)N(C)C3=O)c2C)cc1C,,17.8 µM (active)
NCCc1ccc(S(=O)(=O)F)cc1,4.17% (inactive),
O=C(CN1CCCC1=O)NCCc1ccccc1,4.93% (inactive),

Compound,"activity, negative = inhibition",Potency
CN1CCN(C(=O)O[C@@H]2c3nccnc3C(=O)N2c2ccc(Cl)cn2)CC1,-0.229% (inactive),
CS(=N)(=O)CC[C@H](N)P(=O)(O)O (stereo partly drawn),4.42% [at 13.5 µM] (inactive),
Cc1cccc([C@H](C)c2cnc[nH]2)c1C,-6.99% (inactive),
COc1ccc(CCn2c(O)c(C=NCCCn3ccnc3)c(=O)[nH]c2=O)cc1OC,6.68% (inactive),
CCCCCCCCCCCCCC(=O)O[C@@H]1[C@@H](C)[C@@]2(O)[C@@H](C=C(CO)C[C@]3(O)C(=O)C(C)=C[C@@H]23)[C@@H]2C(C)(C)[C@]12OC(C)=O,-2.86% (inactive),
c1ccc(CCCCN2CCC(c3ccccc3)CC2)cc1,,inactive
CC(C)CC(C)Nc1ccc(Nc2ccccc2)cc1 (stereo not drawn),,14.1 µM (active)
CC(=O)c1c(O)c(C)c(O)c(Cc2c(O)c3c(c(C(=O)/C=C\c4ccccc4)c2O)OC(C)(C)C=C3)c1O,,22.4 µM (active)
CC(=O)NBr,5.46% (inactive),
ClC(Cl)(Cl)c1ccccc1,,inactive
N[C@H](C(=O)O)c1cc(=O)[nH]o1,-6.24% (inactive),
C=CCN(CC=C)C(=O)Nc1ccc(OCC)cc1,2.89% (inactive),
Cc1noc(C)c1CSc1nc2cc(S(=O)(=O)N3CCOCC3)ccc2o1,,3.55 µM (active)
NC(=O)Nc1cccc(C(F)(F)F)c1,9.13% (inactive),
Cc1nc2nc(C)c(CCC(=O)N3CCC4(CC3)OCCO4)c(C)n2n1,3.72% (inactive),
c1ccc2sc(N3CCNCC3)nc2c1,8.53% (inactive),
CCN1C[C@]2(COC)C(O)C[C@H](OC)[C@@]34C5C[C@]6(O)C(OC)C(O)[C@](OC(C)=O)(C5C6OC(=O)c5ccccc5)C(C(OC)C23)C14 (stereo partly drawn),-3.76% (inactive),
c1ccc2sc(C3CCCNC3)nc2c1 (stereo not drawn),8.39% (inactive),
CCOc1ccc(CN(CCCl)CCCl)cc1C(=O)OC,-5.9% (inactive),
NCC(O)c1ccc(O)cc1 (stereo not drawn),,inactive
C/C(=C\C=C/[C@@H](C)C(=O)O)[C@H]1CN[C@H](C(=O)O)[C@@H]1CC(=O)O,-4.2% (inactive),
COC1CC(OC2CC[C@@]3(C=O)C4CC[C@]5(C)C(C6=CC(=O)OC6)CC[C@@]5(O)C4CC[C@]3(O)C2)OC(C)C1O (stereo partly drawn),9.5% (inactive),
CNC(=S)N/N=C1\C2CN3CCN(C2)CC1(c1ccccc1)C3,-2.12% (inactive),

Compound,"activity, negative = inhibition",Potency
CCOCCc1c(O)[nH]c(=S)[nH]c1=O,-3.64% (inactive),
Fc1ccc(N2CCN(Cc3ccc4c(c3)OCO4)CC2)cc1,-1.2% (inactive),
O=C(CSC1c2ccccc2-c2ccccc21)N/N=C/c1ccccc1,-2.88% (inactive),
O=C(Nc1cccc(OC(=O)N2CCCCC2)c1)N1CCOCC1,0.604% (inactive),
Cc1ccc2c(c1)=C/C(=C\c1c(O)[nH]c(=O)[nH]c1=O)C(=O)N=2,,1.58 µM (active)
c1ccc(Cc2nn3c(Cn4cnc5ccccc54)nnc3s2)cc1,,2.24 µM (active)
O=C1C2CCN(CC2)C1(CO)CO,,inactive
COc1ccccc1-n1c(O)c(C=NC2CC2)c(=O)[nH]c1=O,-2.25% (inactive),
CC(=O)c1c(O)c(C)c(O)c(Cc2c(O)c3c(c(C(=O)/C=C/c4ccccc4)c2O)OC(C)(C)C=C3)c1O,,17.8 µM (active) and 14.1 µM (active)
CCc1nnc(NS(=O)(=O)c2ccc(N=Cc3c(O)n(-c4ccccc4)c(=O)[nH]c3=O)cc2)s1,-1.28% (inactive),
CCN1CCN(c2ccc([N+](=O)[O-])cc2C#N)CC1,5.93% (inactive),
CN1[C@@H]2CC[C@H]1CC(OC(=O)c1cc(Cl)cc(Cl)c1)C2 (stereo partly drawn),4.67% (inactive),
COc1ccc(-c2nn(CCC#N)cc2C(=O)O)cc1,12.9% (inactive),
O=c1c2ccccc2nc(-c2ccccc2)n1-c1ccccn1,-7.99% (inactive),
c1cncc(CNCCc2c[nH]c3ccccc23)c1,-3.63% (inactive),
CCN(CC)CCn1ncc2c(N)ncnc21,1.51% [at 13.5 µM] (inactive),
C[C@]12CC[C@@H]3C(=CCc4cc(O)ccc43)[C@@H]1CCC2=O,,0.501 µM (active)
COc1ccc(C2=NOC(COC(=O)c3ccc4ccccc4n3)C2)cc1 (stereo not drawn),,5.62 µM (active)
O=C(C1CC(=O)N(C2CCCC2)C1)N1CCC2(CC1)OCCO2 (stereo not drawn),2.67% (inactive),
O=C(OCC(=O)c1cccs1)C1=COCCO1,,14.1 µM (active)
CC12CN3CC(C)(CN(C1)C3c1cccs1)C2 (stereo not drawn),4.85% (inactive),
CC(=O)Nc1ccccc1C(=O)OCC(=O)c1cccc2ccccc12,1.69% (inactive),
